The record followed here is PubChem BioAssay (NCI).

What all share (experiment): NCI-60 one-dose screen, 48 h (100 = growth as untreated, 0 = no growth, -100 = all killed)
Holding throughout (conditions): 10 µM unless noted

The subject of test [1] is T-47D breast.
For test [2], the system named is BT-549 breast.
The test system of test [3] is MDA-MB-435 melanoma.
The test system of test [4] is SW-620 colon.
The subject of test [5] is MCF7 breast.
For test [6], the system named is HCT-116 colon.
For test [7], the system named is HCC-2998 colon.
Test [8] has as its system KM12 colon.

This is part of a sample that, as a whole, favours compounds with a hit. Of some 83,000 tested, about 20% had one in any assay.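 Single-dose data. Exposure time 48 hours. Values below 10 considered active.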 Values without a mark were called inactive. Active and inactive are the calls of the source.

Regarding `CC(C)Sc1nc(Cl)c(C#N)c(-c2ccc(F)cc2)n1`, the growth in test [1] was 98.1%; in test [2], 108%; in test [3] it was 101%; in test [4], 72.2%; in test [5] it was 96.4%; in test [6] it was 62%. In addition, the growth was 112% in test [7] and 107% in test [8].

`O=C1N=C(N2CCOCC2)S/C1=C\c1cn(-c2ccccc2)nc1-c1ccccc1`: the growth in test [1] was 62.4%; in test [2], 53.8%; in test [3], 65.3%; in test [4], 98.8%; in test [5], 81.5%; in test [6], 64.4%. Also, the growth is 100% in test [7] and 96.4% in test [8].

As to `COC(=O)c1c(NC(=O)CSc2nnnn2-c2ccc(OC)cc2)sc(C)c1C`, the growth in test [1] is 92.5%; in test [2] it was 99.6%; in test [3], 109%; in test [4] it was 96.2%; in test [5] it was 85.8%; in test [6], 92.1%. For the same compound, the growth in test [7] is 87.6%; in test [8], 98.7%.

For the compound `COc1ccc(C2CC(c3ccc(Nc4ccnc5cc(Cl)ccc45)cc3)=NN2C(C)=O)cc1` (stereo not given), the growth was 40% in test [1]; 68.5% in test [2]; 23% in test [3]; 87.2% in test [4]; 55.7% in test [5]; 61.3% in test [6]. Besides, the growth was 70% in test [7] and 59.3% in test [8].

As for `COc1cnc2c(c1)C(=O)c1c-2n(CCCNC2=NCCS2)c(=O)c2cc(F)ccc12`, the growth in test [1] is 19.1%; in test [2], 13.4%; in test [3], 41.8%; in test [4], -22% (active); in test [5], 3.19% (active); in test [6] it was -75.3% (active). Further, the results for the growth in test [7] and in test [8] were 65.5% and 46.7%, respectively.

Regarding `CCCCCCCCN(CCO)CCCCCCCC`, the growth is 97.6% in test [1]; 106% in test [2]; 108% in test [3]; 101% in test [4]; 93.5% in test [5]; 104% in test [6]. For the same compound, the results for the growth in test [7] and in test [8] were 114% and 110%, respectively.

Turning to `C=CCNC(=O)/C(=C/c1cccc([N+](=O)[O-])c1)NC(=O)c1ccccc1`, the growth in test [1] was 98.2%; in test [2] it was 88.1%; in test [3], 101%; in test [4], 103%; in test [5], 101%; in test [6] it was 98.2%. In addition, the growth was 78.2% in test [7] and 109% in test [8].

Regarding `COc1ccc(N2CCN(CC(=O)N3CCN(c4nnc(-c5ccc(Cl)cc5)c(-c5ccc(Cl)cc5)n4)CC3)CC2)cc1`, the growth in test [1] was 31.6%; in test [2], 66.1%; in test [3] it was 57.5%; in test [4] it was 69.2%; in test [5] it was 37.3%; in test [6], 29.2%. Besides, the growth in test [7] is 51%; in test [8], 44.7%.

`Cc1nn2c(/C=C3/C(=O)Nc4cc(Cl)ccc43)c(-c3ccccc3)nc2s1`: the growth in test [1] is -63% (active); in test [2], 15.4%; in test [3], -14.8% (active); in test [4], -26.8% (active); in test [5], 21%; in test [6] it was -79% (active). The growth is 120% in test [7] and 78.7% in test [8].

Turning to `COc1ccc(Oc2ccccc2NC(=O)CNC(=O)c2cccc3ccccc23)cc1`, the growth was 41.6% [5 µM] in test [1]; 30.9% [5 µM] in test [2]; 1.66% [5 µM] (active) in test [3]; 25.6% [5 µM] in test [4]; 23.5% [5 µM] in test [5]; 10.9% [5 µM] in test [6]. In addition, the growth in test [7] was 33.7% [5 µM]; in test [8], 26.5% [5 µM].

`O=C(Nc1ccccc1)P(=O)(O)c1ccccc1`: the growth in test [1] was 113%; in test [2], 110%; in test [3] it was 111%; in test [4] it was 101%; in test [5], 96.8%; in test [6] it was 98.1%. The growth in test [7] is 97.3%; in test [8], 99.8%.

With `O=C(C(=O)N1CCOCC1)c1cn(CCCn2cc(C(=O)C(=O)N3CCOCC3)c3ccccc32)c2ccccc12`, the growth in test [1] is 94.7%; in test [2], 104%; in test [3], 111%; in test [4] it was 115%; in test [5], 95.4%; in test [6] it was 98.4%. Besides, the growth is 108% in test [7] and 110% in test [8].

With `c1ccc2nc(Cn3c[n+](Cc4ccc5ccccc5n4)c4ccccc43)ccc2c1`, the growth in test [1] is 10.6%; in test [2] it was 8.39% (active); in test [3] it was 9.62% (active); in test [4] it was 45.3%; in test [5], 22.9%; in test [6], 18.1%. Also, the growth in test [7] was 32.9%; in test [8], 21.9%.

As to `O=C1C2C(C(=O)N1CC[Se][Se]CCN1C(=O)C3C(C1=O)[C@H]1C=C[C@@H]3C1)[C@H]1C=C[C@@H]2C1` (stereo not given in full), the growth in test [1] was 5.4% (active); in test [2], -40.3% (active); in test [3], -65.9% (active); in test [4] it was 8.38% (active); in test [5] it was 9.03% (active); in test [6] it was 1.96% (active). The figures for the growth in test [7] and in test [8] were 28.6% and 0.112% (active), respectively.

As for `COc1cc2c(cc1OC)C(CC1(O)CCCCC1)N(S(=O)(=O)c1ccc(C)cc1)CC2` (stereo not given), the growth in test [1] was 29.7% [100 µM]; in test [2], -1.8% [100 µM] (active); in test [3] it was -23.1% [100 µM] (active); in test [4] it was 15.6% [100 µM]; in test [5], 25.7% [100 µM]; in test [6], 9.09% [100 µM] (active). In addition, the growth was 39% [100 µM] in test [7] and 4.08% [100 µM] (active) in test [8].

For the compound `N#Cc1c(-c2ccccc2)cc(-c2ccccc2)n(CCCCC(=O)O)c1=O`, the growth in test [1] was 103%; in test [2], 91%; in test [3], 59.4%; in test [4], 90.9%; in test [5], 78.2%; in test [6], 93.3%. The growth in test [7] is 95.6%; in test [8] it was 79.7%.

Turning to `Cc1ccc(OCC(=O)Nc2ccc(Oc3ccccc3)cc2)c([N+](=O)[O-])n1`, the growth in test [1] was 23.4%; in test [2], 98.5%; in test [3], 96.7%; in test [4], 96.8%; in test [5] it was 58.3%; in test [6], 69.8%. The figures for the growth in test [7] and in test [8] were 81.1% and 93.8%, respectively.

Take `NS(=O)(=O)N(c1cc(C(F)(F)F)cc(C(F)(F)F)c1)C1CCN(Cc2ccc(C(F)(F)F)cc2)CC1`: the growth in test [1] is 29.5%; in test [2], 37.4%; in test [3] it was -60.4% (active); in test [4], 19.9%; in test [5], 9.31% (active); in test [6] it was 2.21% (active). The growth is 3.6% (active) in test [7] and 12.9% in test [8].

Consider `N[C@H](CS)C(=O)O`, for which the growth in test [1] was 103%; in test [2] it was 98.3%; in test [3], 104%; in test [4] it was 106%; in test [5] it was 87.9%; in test [6], 112%. Also, the growth was 112% in test [7] and 109% in test [8].

On to `O=C1NC(=S)S/C1=C\c1cc(Br)ccc1O`, for which the growth is 82.9% in test [1]; 104% in test [2]; 105% in test [3]; 97.6% in test [4]; 106% in test [5]; 103% in test [6]. Moreover, the growth in test [7] was 103%; in test [8], 90.6%.

Turning to `O=CN1N=C(c2ccc(Cl)cc2)CC1c1cccc(Nc2ccnc3cc(Cl)ccc23)c1` (stereo not given), the growth in test [1] is 11.8%; in test [2] it was 7.26% (active); in test [3], 4.68% (active); in test [4] it was 27%; in test [5] it was 11.3%; in test [6] it was 7.72% (active). For the same compound, the growth is 40.9% in test [7] and 19.8% in test [8].

`CC1C(C)N(C(=O)CCl)c2ccccc2N1C(=O)CCl` (stereo not given): the growth in test [1] is -42% (active); in test [2], -86.4% (active); in test [3], -20.9% (active); in test [4], -81.7% (active); in test [5], -49.4% (active); in test [6], -93.2% (active). The growth is -93.9% (active) in test [7] and -91.7% (active) in test [8].

With `O=[N+]([O-])c1ccc2[nH]cc(-c3c4ccccc4cc4[nH]c5ccc([N+](=O)[O-])cc5c34)c2c1`, the growth was -10.2% (active) in test [1]; 19.2% in test [2]; -11.6% (active) in test [3]; 28% in test [4]; 8.11% (active) in test [5]; 9.37% (active) in test [6]. In addition, the growth in test [7] was 57.6%; in test [8], 5.55% (active).

Turning to `Cc1ccc2c(c1)C(=O)/C(=C\Nc1ccc(C(N)=O)cc1)C(O)O2` (stereo not given), the growth in test [1] is 73.9%; in test [2] it was 82.4%; in test [3], 98.4%; in test [4], 93.2%; in test [5], 96.6%; in test [6], 93.5%. For the same compound, the growth is 134% in test [7] and 88.2% in test [8].

On to `O=C(Nc1ccccc1S)c1ccccc1`, for which the growth is 105% in test [1]; 99.9% in test [2]; 101% in test [3]; 98.5% in test [4]; 91.1% in test [5]; 96.2% in test [6]. The growth in test [7] is 109%; in test [8], 104%.

As for `COC(=O)N/N=C/c1coc2ccc(Cl)cc2c1=O`, the growth was 83% in test [1]; 82.5% in test [2]; 103% in test [3]; 101% in test [4]; 88.9% in test [5]; 95.5% in test [6]. Further, the results for the growth in test [7] and in test [8] were 101% and 94%, respectively.

Regarding `CSc1nc(-c2ccc(O)cc2O)c2c(=O)[nH]c(Nc3ccc(S(=O)(=O)Nc4nc(C)cc(C)n4)cc3)nc2n1`, the growth is 91.5% in test [1]; 87.1% in test [2]; 196% in test [3]; 108% in test [4]; 113% in test [5]; 101% in test [6]. The growth in test [7] was 93.4%; in test [8] it was 102%.

Regarding `CCOC(=O)c1sc(NC(=O)COc2cccc(/C=C3\Cc4ccc(Cl)cc4C3=O)c2)nc1C`, the growth in test [1] is 98.8%; in test [2] it was 115%; in test [3] it was 103%; in test [4], 94.6%; in test [5], 54.3%; in test [6], 12.3%. Moreover, the growth is -19.5% (active) in test [7] and 103% in test [8].

With `O=C1NCCc2c1noc2-c1ccccc1`, the growth in test [1] was 89.3%; in test [2], 97%; in test [3], 106%; in test [4], 109%; in test [5], 92.9%; in test [6] it was 88.3%. The growth in test [7] is 99.9%; in test [8], 103%.

As to `COC(=O)C1(NC(=O)CNC(=O)OCc2ccccc2)CCCC1`, the growth in test [1] was 113%; in test [2] it was 99.1%; in test [3], 106%; in test [4], 104%; in test [5], 93.9%; in test [6], 99.9%. The growth in test [7] and in test [8] was 108% in each case.
